Laboratory results reported in PubChem BioAssay (NCI).
This is part of a sample that, as a whole, favours compounds with a hit. Of some 79,000 tested, about 15% had one in any assay. Values without a mark were called inactive. Activity calls are given as the source filed them. Cut-off read from the data, not from the text of the source: active = growth inhibition above about 70%; inactive = the rest. Where a SMILES comes first, the peptide text is derived from it. [ ]: non-standard residue; d: D form. Nva = CCC[CH](N)C(=O)O

Experiments:
[1] = NCI Yeast Anticancer Drug Screen. Data for the rad50 strain (AID 155);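 note: 0% = growth of vehicle-only cultures of the same strain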; settings: S. cerevisiae rad50 strain growth inhibition, hits give high values
Summary of the method: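 Inhibition values express reduced yeast growth in compound-treated cultures relative to vehicle-treated controls.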

[2] = NCI Yeast Anticancer Drug Screen. Data for the mec2-1 strain (AID 157); settings: S. cerevisiae mec2-1 strain, hits give high values
Summary of the method: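 Growth inhibition is read against vehicle-treated controls after compound exposure of the mec2-1 yeast strain, which is defective in DNA damage repair or cell cycle control.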

[3] = NCI Yeast Anticancer Drug Screen. Data for the sgs1 mgt1 strain (AID 161);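 note: 0% = growth of cultures given vehicle only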; settings: S. cerevisiae sgs1 mgt1 strain, hits give high values
Summary of the method: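 Percent growth inhibition was derived by comparing compound-exposed mutant yeast with vehicle-exposed cultures. The strain carries alterations in DNA damage repair.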

[4] = NCI Yeast Anticancer Drug Screen. Data for the cln2 rad14 strain (AID 165);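 note: 0% = growth equal to vehicle treated cultures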; settings: S. cerevisiae cln2 rad14 strain, hits give high values
Summary of the method: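 Growth inhibition, relative to vehicle-treated controls, is the read-out. The test organism is a yeast strain with defined genetic alterations, cln2 rad14.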

[5] = NCI Yeast Anticancer Drug Screen. Data for the bub3 strain (AID 167); settings: S. cerevisiae bub3 mutant strain, hits give high values
Summary of the method: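 Steps: expose the mutant yeast strain to compound; grow alongside vehicle-treated cultures; measure growth; express inhibition against the vehicle cultures.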

[6] = NCI Yeast Anticancer Drug Screen. Data for the mlh1 rad18 strain (AID 175); settings: S. cerevisiae mlh1 rad18 strain growth inhibition, hits give high values
Summary of the method: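 Cells of a genetically altered yeast strain, deficient in DNA damage repair, were treated with compound. Their growth was then compared with that of vehicle-treated cultures to give inhibition.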

[7] = at 5.0 µM (retest, dose inferred, filed as 0.5)
[8] = at 50.0 µM (retest, dose inferred, filed as 5.0)

SMILES	growth inhibition [1, 7]	growth inhibition [1, 8]	growth inhibition ([1]; at 50.0 µM)	growth inhibition [2, 7]	growth inhibition [2, 8]	growth inhibition ([2]; at 50.0 µM)	growth inhibition [3, 7]	growth inhibition [3, 8]	growth inhibition ([3]; at 50.0 µM)	growth inhibition [4, 7]	growth inhibition [4, 8]	growth inhibition ([4]; at 50.0 µM)	growth inhibition [5, 7]	growth inhibition [5, 8]	growth inhibition ([5]; at 50.0 µM)	growth inhibition [6, 7]	growth inhibition [6, 8]	growth inhibition ([6]; at 50.0 µM)
CC(=O)N(C)c1ccc(/C=C2\C=Cc3ccccc32)cc1	9%	91% (active)	41.2%	4%	94% (active)	39.7%	10%	93% (active)	26.3%	-4%	81% (active)	32.8%	7%	94% (active)	72.2% (active)	11%	92% (active)	56.3%
C/C(=N\O)c1ccc2cc(Br)c3ccccc3c2c1	12%	98% (active)	96.2% (active)	1%	98% (active)	97.4% (active)	-1%	98% (active)	98% (active)	-20%	96% (active)	96% (active)	8%	98% (active)	95.5% (active)	3%	98% (active)	96.7% (active)
OC/C(=C\c1ccccc1Br)c1ccccc1Br	2%	99% (active)	99% (active)	7%	100% (active)	99.1% (active)	6%	66%	99.2% (active)	0%	100% (active)	97.5% (active)	10%	99% (active)	99% (active)	-10%	99% (active)	99% (active)
CC(NNC(=S)N1CC2CCC(CC2)C1)c1nccc2ccccc12 (configuration not stated)	98% (active)	96% (active)	98.7% (active)	98% (active)	96% (active)	99% (active)	98% (active)	96% (active)	99% (active)	97% (active)	95% (active)	98.3% (active)	97% (active)	94% (active)	99% (active)	98% (active)	96% (active)	99.1% (active)
CP(=O)(c1ccccc1)c1ccccc1	-20%	-17%	12.3%	-1%	5%	13.2%	-21%	-14%	18.4%	18%	-12%	6.05%	-22%	-20%	5.05%	-24%	-25%	41.8%
CCOC(=O)C1(C#N)C(c2ccccc2)C1(C#N)C#N (configuration not stated)	18%	85% (active)	97.9% (active)	29%	96% (active)	99.3% (active)	31%	34%	98.5% (active)	9%	76% (active)	97.8% (active)	14%	92% (active)	97.4% (active)	42%	98% (active)	98.8% (active)
N#Cc1c(-c2ccc([N+](=O)[O-])cc2)c(C#N)c(=O)n(NS(=O)(=O)c2ccccc2)c1S	35%	91% (active)	51.8%	15%	81% (active)	81.6% (active)	17%	88% (active)	78% (active)	46%	67%	40%	46%	87% (active)	61.6%	31%	81% (active)	78.8% (active)
O=C(OCCCC(C(=O)c1ccccc1)=P(c1ccccc1)(c1ccccc1)c1ccccc1)c1ccccc1	35%	99% (active)	84.8% (active)	36%	99% (active)	36.8%	33%	99% (active)	61.5%	6%	98% (active)	9.75%	14%	99% (active)	23.4%	50%	99% (active)	54.8%
Clc1ccc(C(CCOc2ccccc2Br)Cn2ccnc2)c(Cl)c1 (configuration not stated)	89% (active)	98% (active)	99.7% (active)	75% (active)	99% (active)	99.7% (active)	82% (active)	99% (active)	99.7% (active)	68%	99% (active)	97% (active)	89% (active)	99% (active)	99.7% (active)	79% (active)	99% (active)	95.3% (active)
CCCC(N)C(=O)NC(C(=O)O)C(C)C (configuration not stated) (H-[Nva]-Val-OH; configuration not given here)	-2%	-11%	38.1%	-2%	-3%	51.9%	1%	-5%	17.1%	1%	-5%	86% (active)	2%	-3%	62%	-2%	-9%	8.4%
COc1ccc(N=Cc2ccccc2O)cc1	-9%	-57%	8.1%	0%	-33%	-8%	-8%	-36%	2.65%	-4%	-24%	40.9%	-27%	-118%	-5.25%	-7%	-45%	-26.1%
Oc1ccc(COCCBr)c2cccnc12	8%	98% (active)	98.8% (active)	-2%	99% (active)	99.5% (active)	4%	99% (active)	99.2% (active)	8%	98% (active)	98.5% (active)	1%	98% (active)	99.2% (active)	30%	99% (active)	99.2% (active)
Cc1ccc(O)c(C(C)(C)c2ccccc2)c1	-8%	77% (active)	99.5% (active)	-5%	94% (active)	99.8% (active)	-9%	43%	99.7% (active)	-6%	90% (active)	98.7% (active)	-49%	95% (active)	99.5% (active)	-10%	94% (active)	99.3% (active)
CN1c2ccccc2C(=O)NC1c1ccc([N+](=O)[O-])s1 (configuration not stated)	-9%	53%	63.5%	7%	8%	41%	-19%	32%	71.8% (active)	11%	23%	33.4%	-47%	35%	57%	-22%	63%	73.1% (active)
Oc1cc2ccccc2c2c1ccc1ccccc12	-142%	90% (active)	84.5% (active)	-35%	97% (active)	77.8% (active)	-52%	95% (active)	86.7% (active)	-55%	95% (active)	67.8%	-55%	94% (active)	84% (active)	-94%	92% (active)	77.3% (active)
ClC1(Cl)C(Cl)(Cl)C12c1ccccc1-c1ccccc12	14%	94% (active)	98.6% (active)	-26%	97% (active)	98.8% (active)	15%	98% (active)	99% (active)	2%	95% (active)	86.8% (active)	28%	95% (active)	98% (active)	29%	96% (active)	98.6% (active)
CC(=O)OC1=CC(n2cc(F)c(=O)[nH]c2=O)OC(C)C1=O (configuration not stated)	23%	58%	69.7%	13%	85% (active)	88.4% (active)	24%	64%	86.5% (active)	19%	4%	37.5%	15%	-13%	62.1%	20%	57%	51.7%
C=C1CC2(CCS(=O)(=O)c3ccccc32)OC1=O (configuration not stated)	2%	27%	25.6%	5%	35%	60.6%	7%	37%	69%	6%	15%	36.6%	2%	47%	46.6%	2%	49%	48.9%
CSC(SC)=C1C(=O)NC(Cc2ccccc2)C1=O (configuration not stated)	6%	50%	80.1% (active)	1%	35%	36.1%	0%	66%	71.8% (active)	2%	24%	37.5%	1%	34%	50.3%	5%	68%	83% (active)
